Here are results for 40 sequences from the OligoGym collection.
Also: reference of the scale not given here.

For the first test, the target named is ACTL6A. Briefly: pooled miR-30 sensor sort-seq; sequence = guide strand. The following applies: shRNA.
Regarding TTACACATATAATTGTGCCAAG, the sensor-assay potency score (higher = more potent) is -1.42.
On the same count and under the same terms, then TTACACTGCCATAGAGACCTGG, with -0.411.
Take TTGCTCTAGTATTCCACGGTGC: the sensor-assay potency score (higher = more potent) was -0.281.
TGACTGACTCCTAACATTGTGT returned a sensor-assay potency score (higher = more potent) of -0.541.
TTAGTATCTATGTAGTAGGTGG had a sensor-assay potency score (higher = more potent) of 0.198.
ATAGCTTGGAAACTATCCCAGT yielded a sensor-assay potency score (higher = more potent) of -0.733.
For the sequence TAGTGTTCAAACATTAACTCTG, the sensor-assay potency score (higher = more potent) turned out to be 0.293.
TTTGCTCTAGTATTCCACGGTG came in with a sensor-assay potency score (higher = more potent) of -0.0557.
Regarding TTGAAGGACATAGCCATCGTGG, the sensor-assay potency score (higher = more potent) was -0.822.
On the same count and under the same terms, then TTGACATGCATTTTGTAGGTAT, with 0.179; and TAACCTGAGGCAACTTCTCTTT, with -0.605.
For the sequence TTTGCAATCAATTTCAACCGCA, the sensor-assay potency score (higher = more potent) came out at 0.585.
Same read-out and setting: as for TTGAATCTGACACTTGAAGTAC, the figure is -0.0659; as for TAGTAATAAAGTCTCCAGCAAG, -1.21; as for AATAGCTTGGAAACTATCCCAG, -0.568.
Sequence TTGTGGTGACAACATGACTGAC returned a sensor-assay potency score (higher = more potent) of -0.897.
On to TACACTGCCATAGAGACCTGGT, for which the sensor-assay potency score (higher = more potent) was -0.00757.
TTGTGTTTCCTGATAACCCCTT gave a sensor-assay potency score (higher = more potent) of 0.282.
Take TAGTATTCCACGGTGCCTCTGA: the sensor-assay potency score (higher = more potent) worked out at 0.0107.
As to TTGCTTGGAAATCCACATCTGT, the sensor-assay potency score (higher = more potent) was -0.451.
As for TTTTCTGAGACAGCTCTCTATT, the sensor-assay potency score (higher = more potent) was -0.807.
The same measure, in the same setting: as for TAATTGTGCCAAGACCTCGTAA, the figure is -0.587.

For another test, the target named is ACTR3B. The description is as above. The settings on record: shRNA.
TTACTTCATCAACAACATCTGA gave a sensor-assay potency score (higher = more potent) of -0.87.
Same read-out and setting: as for TTTAAAAACCACTTGCTCCATG, the figure is -0.231.
TTCATCAACAACATCTGAGATG displayed a sensor-assay potency score (higher = more potent) of -0.638.
Same read-out and setting: as for TACGACATTCTTATACAGCGGG, the figure is -0.141.
In turn, TATAACAAACTTCTTCTGGTTG returned a sensor-assay potency score (higher = more potent) of -0.5.
TTGATCGCATTGATACCCGTGT gave a sensor-assay potency score (higher = more potent) of -0.213.
On the same count and under the same terms, as for TACTGTTTGATCCACTTCCGGG, the figure is -0.539; as for TTCTGCAAGATACTCTCTGTTT, -0.433.
For the sequence TTACATAACCTTCTGCCACTGG, the sensor-assay potency score (higher = more potent) was determined as 0.166.
Turning to TACTTCATCAACAACATCTGAG, the sensor-assay potency score (higher = more potent) came out at 0.487.
TTGAGCTTGGTCAACTACCTTT: the sensor-assay potency score (higher = more potent) is -0.378.
On the same count and under the same terms, then TCTATAACAAACTTCTTCTGGT, with 0.599.

The target of the next test is ACYP1. The description is as above. The settings on record: shRNA.
The sequence TTTCATTGTTGAAGTTTGCTTT registered a sensor-assay potency score (higher = more potent) of 0.5.
Still for that read-out and setting: as for TCGATGTGTGATTTAGGACTTC, the figure is -0.511; as for TTCCTGCATATGACGCACCTTG, -0.872; as for TTGTCGATGTGTGATTTAGGAC, -0.517.
As to TTGTGTACAGTGGTAATCCTTC, the sensor-assay potency score (higher = more potent) was -0.227.
As to TTTTCATTGTTGAAGTTTGCTT, the sensor-assay potency score (higher = more potent) is -0.234.
